The list is not random: actives were taken first. Their share in the collection is about 19%.
TDP1 block – blocks human tyrosyl-DNA phosphodiesterase 1; Q9NUW8; recombinant TDP1, AlphaScreen DNA substrate cleavage; Potency, µM (doses to about 130 µM), hits mostly inhibitors; hit rate 0.28% among 350,000; further: nearly all actives have a fitted effect of over 40% in size
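Compounds were preincubated with Tdp1 (1 nM final) for 15 min at room temperature before substrate (15 nM final) started a 5 min reaction; beads (10 ug/ml final) were then added for 10 min before AlphaScreen detection.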
VP16 counter – inhibits Gal4-VP16 luciferase reporter, ROR gamma counter-screen; hit rate 3.5% among 310,000; AID 2546; Potency, µM (top dose mostly 53.6 µM), usual class: inhibitors; Drosophila S2 Gal4-VP16 UAS-luciferase, luminescence, 20 h;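 further: Gal4-VP16 expression switched on by copper sulfate through the metallothionein promoter; nearly all actives have a fitted effect of over 50% in size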
TDP1 cell noCPT – qHTS for Inhibitors of human tyrosyl-DNA phosphodiesterase 1 (TDP1): qHTS in cells in absence of CPT; Potency, µM (top dose mostly 46.2 µM), actives largely listed as inhibitors; hit rate 15% among 420,000; DT40 Tdp1-/- hTDP1 cells, no CPT, ATP luminescence, 48 h; further: nearly all actives have a fitted effect of over 55% in size
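Growth of hTDP1-complemented DT40 Tdp1-knockout cells is measured by ATP luminescence after at least 48 hr compound exposure at 37 °C, with DMSO substituting for the 20 nM CPT used in the parallel screen.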
RORg inh – ROR gamma (mouse) transcription inhibition. P51450. Drosophila S2 Gal4-RORgamma UAS-luciferase reporter, 20 h. Potency, µM (highest dose often 53.6 µM), hits mostly inhibitors. hit rate 5.4% among 310,000. AID 2551; further: nearly all actives have a fitted effect of over 60% in size
Target sequence (P51450 whole entry, looked up, the tested form may be a part): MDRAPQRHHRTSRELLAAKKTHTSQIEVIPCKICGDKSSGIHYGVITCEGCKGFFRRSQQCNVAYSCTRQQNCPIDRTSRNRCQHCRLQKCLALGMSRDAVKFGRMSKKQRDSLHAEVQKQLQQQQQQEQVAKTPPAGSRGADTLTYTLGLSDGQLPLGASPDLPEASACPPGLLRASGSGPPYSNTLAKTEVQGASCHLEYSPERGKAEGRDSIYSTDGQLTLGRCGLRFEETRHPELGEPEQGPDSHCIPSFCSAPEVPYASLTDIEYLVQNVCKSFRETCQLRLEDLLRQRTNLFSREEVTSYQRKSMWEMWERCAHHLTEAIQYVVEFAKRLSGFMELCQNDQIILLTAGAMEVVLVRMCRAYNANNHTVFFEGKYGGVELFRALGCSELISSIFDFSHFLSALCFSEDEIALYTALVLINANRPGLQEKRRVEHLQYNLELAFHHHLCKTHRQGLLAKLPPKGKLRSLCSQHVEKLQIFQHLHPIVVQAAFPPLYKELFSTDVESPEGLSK
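Drosophila S2 cells stably expressing Gal4-DBD/mouse RORγ fusion under metallothionein promoter plus UAS-luciferase; compound 1 h, then 700 uM CuSO4 induction for 20 h at ambient temperature; inhibition read as reduced luminescence.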
TDP1 cell CPT – DT40-hTDP1 cell growth loss with CPT; chicken DT40 Tdp1-/-;hTDP1 cells + 20 nM CPT, ATP luminescence, 48 h; Potency, µM (top dose mostly 46.2 µM), hits mostly inhibitors; hit rate 12% among 420,000; AID 686979; further: nearly all actives have a fitted effect of over 55% in size
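Chicken DT40 Tdp1-/- cells stably complemented with human TDP1 were seeded at 400 cells/well in medium containing 20 nM camptothecin, exposed to pin-transferred compounds, and grown at 37 °C for at least 48 hr. Viability was read as ATP luminescence.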
Large screens that a line does not name were inactive. The call rests on the fitted dose curve; in most records, active means well fitted curve in the direction sought with a large enough effect; inconclusive means small, poorly fitted or top-dose-only effect, or another doubt; inactive means no such curve, though single readings can be large; an effect the other way counts as inactive or inconclusive.

O=C1C(c2ccc(F)cc2)N(CCc2ccc(Cl)cc2)C(=O)CN1C1CCCCC1 (stereo not given)	TDP1 cell noCPT 21µM, TDP1 cell CPT 16µM (no result: VP16 counter, RORg inh)
CC(C)(CNC(=O)c1cc(Cl)c(O)c(Cl)c1)N1CCCCC1	none (no result: TDP1 block)
CC(OC(=O)c1cc2ccccc2cc1O)C(=O)Nc1ccc(S(N)(=O)=O)cc1 (stereo not given)	none
CCOc1cc(C(=S)N2CCC(O)CC2)ccc1OS(=O)(=O)c1ccc(Br)cc1	TDP1 cell noCPT 18.4µM, TDP1 cell CPT inconclusive
O=C1CCCC(O)=C1N=Nc1ccc(C(=O)O)cc1	TDP1 block 2.2µM
COC(=O)c1cc(=O)n(Cc2cccs2)c(=Nc2ccccc2)s1	VP16 counter inconclusive
Cc1ccc(S(=O)(=O)N/N=C/c2cccn2-c2ccc(Cl)cc2)cc1	TDP1 cell CPT inconclusive
Cc1cccc(-c2nc(CS(=O)CC(=O)NCCCSC3CCCCC3)c(C)o2)c1 (stereo not given)	TDP1 cell noCPT inconclusive, TDP1 cell CPT inconclusive
COC(=O)C(NC(=O)c1c(C)nn(C)c1Cl)c1ccccc1 (stereo not given)	none
COc1cc2c(cc1OC)C(c1ccccc1)NC(C)(C)C2 (stereo not given)	none (no result: TDP1 block)
COCCNC(=S)N1CCc2cc(OC)c(OC)cc2C1COc1cc(C)cc(C)c1 (stereo not given)	VP16 counter 22µM, TDP1 cell noCPT inconclusive, RORg inh inconclusive, TDP1 cell CPT 26µM
CCCCN(CCCC)C(=O)c1sc2nc(N3CCOCC3)c3c(c2c1N)CCCC3	TDP1 cell noCPT inconclusive, TDP1 cell CPT inconclusive
CN1/C(=C\C(=O)Nc2cccnc2)c2ccccc2CC1(C)C	TDP1 cell noCPT 10.3µM, RORg inh inconclusive, TDP1 cell CPT 18.4µM
CN1CCc2cc(O)c(O)cc2C(c2ccccc2)C1 (stereo not given)	TDP1 cell noCPT inconclusive (no result: VP16 counter, RORg inh)
CCn1cc(C(=O)NC(C)C)c(=O)c2cc(F)c(N3CCN(C(=O)c4ccco4)CC3)cc21	TDP1 cell noCPT 18.4µM, TDP1 cell CPT inconclusive
O=C(CC(C(=O)O)c1c[nH]c2ccccc12)c1ccccc1 (stereo not given)	none
CCOC(=O)c1cnc2c(C(=O)OC)cccc2c1NCc1cccnc1	none
CCCCn1c(-c2ccccc2)cnc1SCC(=O)NCCc1ccc(OC)c(OC)c1	VP16 counter inconclusive, TDP1 cell noCPT 26µM, RORg inh inconclusive, TDP1 cell CPT 23µM
O=C(c1ccc(CSc2nc3ccncc3n2Cc2ccc(F)cc2)cc1)N1CCCCCC1	TDP1 cell noCPT inconclusive, TDP1 cell CPT inconclusive (no result: VP16 counter, RORg inh)
O=C(COC(=O)c1ccc2c(c1)OCO2)NC1CCCCC1	none (no result: VP16 counter, RORg inh)
COC(=O)Cn1c(CN2CCN(c3ccccc3F)CC2)nc2c1c(=O)n(C)c(=O)n2C	TDP1 cell noCPT 8.2µM, TDP1 cell CPT 5.8µM (no result: TDP1 block, VP16 counter, RORg inh)
O=C(N/N=C/c1cn(-c2ccccc2)nc1-c1cccnc1)c1ccc(F)cc1	VP16 counter 4µM, TDP1 cell noCPT inconclusive, RORg inh 2.8µM, TDP1 cell CPT inconclusive
O=C(COC(=O)C1CCC1)Nc1ncc(Cl)cc1Cl	none (no result: TDP1 block, VP16 counter, RORg inh)
O=C(Cc1cccc2ccccc12)N/N=C1\CCCc2ccccc21	TDP1 cell noCPT 16.4µM, TDP1 cell CPT inconclusive
CCCCOc1ccc(C(O)C(CN2CCCCC2)c2ccccc2)cc1 (stereo not given)	TDP1 cell noCPT 23µM, TDP1 cell CPT 23µM
Cc1ccc(CNC(=S)Nc2ccc3c(c2)c(=O)n(C)n3Cc2cccc(C(F)(F)F)c2)cc1	TDP1 cell noCPT 15µM, TDP1 cell CPT 26µM (no result: TDP1 block, VP16 counter, RORg inh)
Cn1c(=O)c2cc(NC(=O)OCCF)ccc2n1Cc1cccc(C(F)(F)F)c1	TDP1 cell noCPT 23µM, TDP1 cell CPT 23µM (no result: TDP1 block, VP16 counter, RORg inh)
Cc1cc(NC(=O)CSc2nc(-c3ccccc3C)nc3c2c(=O)n(C)c(=O)n3C)no1	none (no result: VP16 counter, RORg inh)
O=C(NCCc1ccc2c(c1)OCCO2)c1cccc(S(=O)(=O)N2CCCC2)c1	TDP1 cell noCPT inconclusive, TDP1 cell CPT inconclusive (no result: VP16 counter, RORg inh)
Cc1ccc2nc(N3CCN(Cc4nnnn4C4CCCC4)CC3)c(C#N)cc2c1	TDP1 cell noCPT 23µM, TDP1 cell CPT inconclusive
CCOc1ccc(CNS(=O)(=O)c2ccc3[nH]c(=O)ccc3c2)cc1	none (no result: VP16 counter, RORg inh)
Cc1c(CCCN)c2ccccc2n1Cc1ccccc1	TDP1 cell noCPT 16.4µM, TDP1 cell CPT inconclusive
O=C(NCc1cccc(C(F)(F)F)c1)C1CC(c2ccccc2[N+](=O)[O-])=NO1 (stereo not given)	TDP1 cell noCPT inconclusive, TDP1 cell CPT inconclusive
CCOc1ccc(CCNC(=O)c2nn(C)c3c2CS(=O)(=O)c2ccccc2-3)cc1	TDP1 cell noCPT 3.7µM, TDP1 cell CPT inconclusive
COc1ccc(-n2c(C)nc3cc(C(=O)NCCN4CCOCC4)ccc32)cc1	none
CCn1c(/C=C2/C(=O)N(C)c3ccccc32)nc2ccccc2c1=O	TDP1 cell noCPT 16.4µM, TDP1 cell CPT inconclusive
O=C(Nc1ccc2c(c1)OCCO2)c1ccc2ccccc2n1	TDP1 cell noCPT inconclusive
COc1cccc(/C=N/NC(=S)Nc2cccc(C(=O)O)c2)c1	RORg inh 10µM
COCCNC(=O)[C@@H]1CSC2c3ccccc3C(=O)N21 (stereo not given in full)	none (no result: TDP1 block)
COc1ccc(N2C(=O)CSC23CCC(C(C)(C)C)CC3)cc1 (stereo not given)	TDP1 cell noCPT 18µM, TDP1 cell CPT inconclusive
CCCCC1=CC2=C(c3ccco3)C(=O)C(C)(OC(=O)c3ccc(OC)cc3)C(=O)C2=CN1c1ccccc1 (stereo not given)	TDP1 cell noCPT inconclusive, TDP1 cell CPT 23µM
CCOc1ccc(C2C(=O)N(C3CCCCCC3)CC(=O)N2Cc2ccc(C)cc2)cc1OC (stereo not given)	TDP1 cell noCPT 23µM, TDP1 cell CPT 23µM (no result: VP16 counter, RORg inh)
Oc1ccc([C@@H]2CNCCc3c2cc(O)c(O)c3Cl)cc1	TDP1 cell noCPT 30µM, TDP1 cell CPT inconclusive
COc1ccc(Cn2c(SCC#N)nc3ccc(N4CCOCC4)cc3c2=O)cc1	VP16 counter inconclusive, TDP1 cell noCPT inconclusive, RORg inh 10µM, TDP1 cell CPT inconclusive
O=C(Cc1ccc(Cl)cc1)Nc1ccc(-c2cc3ccccc3oc2=O)c(Cl)c1	TDP1 cell noCPT 2.9µM, TDP1 cell CPT 5.2µM
Cc1ccc2c(c1)cc(CN(Cc1cccnc1)C(=O)c1ccccc1)c1nnnn12	none
c1ccc(-c2nnc3sc(-c4cc5ccccc5o4)nn23)cc1	TDP1 cell noCPT inconclusive, TDP1 cell CPT 16µM
Clc1ccc2c(c1)-c1c(cnc3cc(-c4ccccc4)nn13)CO2	none (no result: VP16 counter, RORg inh)
C=CCNCCOCCSc1ccc(Cl)cc1	TDP1 cell noCPT inconclusive, TDP1 cell CPT inconclusive
CCCCOc1ccc(C(=O)NCCc2sc(-c3ccc(OC)c(OC)c3)nc2C)cc1	none (no result: VP16 counter, TDP1 cell noCPT, RORg inh, TDP1 cell CPT)
CSc1cccc(NC(=O)c2cc(S(=O)(=O)N3CCc4ccccc43)cn2C)c1	TDP1 cell noCPT 25.9µM, TDP1 cell CPT 14.6µM (no result: TDP1 block)

High-throughput results from PubChem BioAssay.
